According to the supplement of paper PMC11732987, “Enantioselective OTUD7B fragment discovery through chemoproteomics screening and high-throughput optimisation” (Communications Chemistry, 2025):

Assays:
Assay in all cases: log2 ratio of Biotin-Ahx-Ub-VS probe labelling (fragment/DMSO); higher = less target engagement (more negative = stronger competition), active = hit call of the paper (q ≤ 0.05, log2 ratio ≤ -1)
Conditions in all cases: compound concentration: 200 uM; treatment time: 3 h
USP34 = USP34 (UniProt Q70CQ2)
Procedure, shortened: (§1)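 HEK293T lysate (495 µg per sample, in Tris/CHAPS/IGEPAL buffer with protease inhibitors) was treated in triplicate with fragment at 200 µM or with DMSO for 3 h. It was then treated with Biotin-Ahx-Ub-VS (0.5 µM final) for 1 h. Labelled DUBs were NeutrAvidin-enriched, digested with LysC and trypsin, and run by diaPASEF LC-MS/MS. Spectronaut label-free quantities were global-median-normalised. Values are average log2 ratios fragment/DMSO by unpaired t-test, using proteins with ≥2 unique peptides.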

USP36 = target: T1, USP36 (UniProt Q9P275)
T1 sequence (whole entry): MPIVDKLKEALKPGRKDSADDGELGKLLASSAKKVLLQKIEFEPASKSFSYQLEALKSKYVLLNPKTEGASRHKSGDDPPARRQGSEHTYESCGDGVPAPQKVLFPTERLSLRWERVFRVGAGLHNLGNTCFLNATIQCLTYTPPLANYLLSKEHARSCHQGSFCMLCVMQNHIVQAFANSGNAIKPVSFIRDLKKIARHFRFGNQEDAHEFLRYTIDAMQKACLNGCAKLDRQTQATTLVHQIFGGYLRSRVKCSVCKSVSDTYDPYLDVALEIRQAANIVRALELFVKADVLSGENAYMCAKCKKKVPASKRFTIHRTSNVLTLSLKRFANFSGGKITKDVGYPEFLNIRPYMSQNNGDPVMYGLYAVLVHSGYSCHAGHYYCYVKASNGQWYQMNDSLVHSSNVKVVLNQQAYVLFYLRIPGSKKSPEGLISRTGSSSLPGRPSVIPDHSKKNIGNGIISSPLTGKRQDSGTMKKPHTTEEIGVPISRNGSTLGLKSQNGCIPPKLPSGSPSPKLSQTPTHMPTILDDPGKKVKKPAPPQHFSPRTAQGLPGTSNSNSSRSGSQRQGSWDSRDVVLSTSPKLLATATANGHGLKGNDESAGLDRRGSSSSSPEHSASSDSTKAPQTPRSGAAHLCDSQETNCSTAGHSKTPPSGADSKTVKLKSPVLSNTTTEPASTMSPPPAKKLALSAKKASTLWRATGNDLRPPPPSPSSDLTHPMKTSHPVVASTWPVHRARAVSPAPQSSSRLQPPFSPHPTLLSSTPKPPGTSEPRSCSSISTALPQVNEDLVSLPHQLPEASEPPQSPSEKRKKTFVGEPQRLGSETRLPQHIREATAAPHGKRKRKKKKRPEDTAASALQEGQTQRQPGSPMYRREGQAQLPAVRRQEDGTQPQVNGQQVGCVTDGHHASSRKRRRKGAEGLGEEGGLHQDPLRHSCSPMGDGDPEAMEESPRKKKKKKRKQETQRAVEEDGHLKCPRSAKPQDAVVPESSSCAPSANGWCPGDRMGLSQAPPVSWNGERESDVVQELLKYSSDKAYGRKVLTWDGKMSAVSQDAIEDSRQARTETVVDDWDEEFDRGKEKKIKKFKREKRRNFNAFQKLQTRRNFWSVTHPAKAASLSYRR
Procedure, shortened: as §1

USP38 = target: T2, USP38 (UniProt Q8NB14)
T2 sequence (whole entry): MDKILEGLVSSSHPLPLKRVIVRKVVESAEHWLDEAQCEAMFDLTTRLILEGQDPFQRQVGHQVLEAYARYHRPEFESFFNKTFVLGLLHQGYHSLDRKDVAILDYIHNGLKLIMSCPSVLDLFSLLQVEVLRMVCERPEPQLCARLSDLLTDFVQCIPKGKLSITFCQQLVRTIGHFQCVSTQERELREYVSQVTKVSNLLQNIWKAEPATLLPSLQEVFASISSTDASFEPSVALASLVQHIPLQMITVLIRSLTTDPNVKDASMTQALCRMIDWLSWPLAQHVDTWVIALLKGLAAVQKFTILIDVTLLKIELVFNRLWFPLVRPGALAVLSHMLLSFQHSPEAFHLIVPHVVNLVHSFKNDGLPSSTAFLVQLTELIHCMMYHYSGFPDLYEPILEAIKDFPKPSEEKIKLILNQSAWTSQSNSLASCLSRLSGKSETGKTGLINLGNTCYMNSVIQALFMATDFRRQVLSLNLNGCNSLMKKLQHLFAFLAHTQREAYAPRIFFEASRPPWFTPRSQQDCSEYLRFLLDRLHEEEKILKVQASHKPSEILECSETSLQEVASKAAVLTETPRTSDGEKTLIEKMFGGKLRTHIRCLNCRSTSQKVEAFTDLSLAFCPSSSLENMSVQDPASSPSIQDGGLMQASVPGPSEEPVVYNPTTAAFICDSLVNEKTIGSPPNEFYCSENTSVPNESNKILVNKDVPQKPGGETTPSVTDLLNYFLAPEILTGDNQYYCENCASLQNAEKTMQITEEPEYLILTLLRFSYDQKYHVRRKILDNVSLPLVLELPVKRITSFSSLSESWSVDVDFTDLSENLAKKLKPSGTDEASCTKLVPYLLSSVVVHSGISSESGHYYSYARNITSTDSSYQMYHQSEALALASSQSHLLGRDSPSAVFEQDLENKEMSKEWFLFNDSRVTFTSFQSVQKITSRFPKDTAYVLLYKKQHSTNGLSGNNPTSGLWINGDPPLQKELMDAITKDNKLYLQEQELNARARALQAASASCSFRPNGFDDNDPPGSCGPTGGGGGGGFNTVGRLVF
Procedure, shortened: as §1

USP39 = target: T3, USP39 (UniProt Q53GS9)
T3 sequence (whole entry): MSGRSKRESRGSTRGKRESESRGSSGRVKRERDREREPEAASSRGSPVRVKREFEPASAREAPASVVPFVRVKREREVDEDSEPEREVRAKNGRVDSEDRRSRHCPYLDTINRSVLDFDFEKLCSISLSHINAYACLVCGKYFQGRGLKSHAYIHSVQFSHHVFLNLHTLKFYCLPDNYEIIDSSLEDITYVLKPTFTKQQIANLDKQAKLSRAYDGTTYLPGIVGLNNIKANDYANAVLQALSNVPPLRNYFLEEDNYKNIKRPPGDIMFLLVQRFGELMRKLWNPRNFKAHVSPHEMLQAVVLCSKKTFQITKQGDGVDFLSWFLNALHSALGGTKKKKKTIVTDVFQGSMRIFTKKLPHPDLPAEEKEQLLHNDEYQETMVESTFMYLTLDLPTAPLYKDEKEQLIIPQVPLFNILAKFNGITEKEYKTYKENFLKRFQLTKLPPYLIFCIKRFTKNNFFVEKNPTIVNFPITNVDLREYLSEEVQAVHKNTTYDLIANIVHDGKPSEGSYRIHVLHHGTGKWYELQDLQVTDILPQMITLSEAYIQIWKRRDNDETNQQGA
Procedure, shortened: as §1

USP4 = target: T4, USP4 (UniProt Q13107)
T4 sequence (whole entry): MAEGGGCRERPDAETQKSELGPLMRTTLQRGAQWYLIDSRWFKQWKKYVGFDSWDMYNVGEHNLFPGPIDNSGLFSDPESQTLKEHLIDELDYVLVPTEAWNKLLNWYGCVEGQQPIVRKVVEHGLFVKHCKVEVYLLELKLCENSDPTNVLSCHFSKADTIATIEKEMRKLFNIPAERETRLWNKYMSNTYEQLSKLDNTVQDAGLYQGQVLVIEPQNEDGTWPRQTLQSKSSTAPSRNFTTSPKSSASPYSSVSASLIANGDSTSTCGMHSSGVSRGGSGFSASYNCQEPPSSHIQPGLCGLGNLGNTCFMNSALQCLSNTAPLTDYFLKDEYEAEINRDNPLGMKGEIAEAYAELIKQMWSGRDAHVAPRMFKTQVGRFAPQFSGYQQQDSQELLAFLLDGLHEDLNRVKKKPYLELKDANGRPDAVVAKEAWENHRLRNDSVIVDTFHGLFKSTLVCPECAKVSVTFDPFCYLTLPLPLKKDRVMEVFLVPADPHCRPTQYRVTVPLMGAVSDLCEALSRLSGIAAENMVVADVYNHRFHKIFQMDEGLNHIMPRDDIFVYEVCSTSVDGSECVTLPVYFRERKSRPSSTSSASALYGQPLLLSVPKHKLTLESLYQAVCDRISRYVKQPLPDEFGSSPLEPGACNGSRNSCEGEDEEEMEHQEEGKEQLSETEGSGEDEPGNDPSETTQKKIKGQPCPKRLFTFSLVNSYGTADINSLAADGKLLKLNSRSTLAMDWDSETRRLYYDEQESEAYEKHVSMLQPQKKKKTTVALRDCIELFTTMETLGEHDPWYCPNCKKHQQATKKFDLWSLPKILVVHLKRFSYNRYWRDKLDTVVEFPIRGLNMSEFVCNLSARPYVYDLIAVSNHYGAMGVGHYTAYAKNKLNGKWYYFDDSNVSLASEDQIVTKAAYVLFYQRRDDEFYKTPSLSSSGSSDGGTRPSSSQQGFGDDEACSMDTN
Procedure, shortened: as §1

Measured: log2 ratio of Biotin-Ahx-Ub-VS probe labelling

Chain of USP34 (Q70CQ2 whole entry, the tested form may be a part): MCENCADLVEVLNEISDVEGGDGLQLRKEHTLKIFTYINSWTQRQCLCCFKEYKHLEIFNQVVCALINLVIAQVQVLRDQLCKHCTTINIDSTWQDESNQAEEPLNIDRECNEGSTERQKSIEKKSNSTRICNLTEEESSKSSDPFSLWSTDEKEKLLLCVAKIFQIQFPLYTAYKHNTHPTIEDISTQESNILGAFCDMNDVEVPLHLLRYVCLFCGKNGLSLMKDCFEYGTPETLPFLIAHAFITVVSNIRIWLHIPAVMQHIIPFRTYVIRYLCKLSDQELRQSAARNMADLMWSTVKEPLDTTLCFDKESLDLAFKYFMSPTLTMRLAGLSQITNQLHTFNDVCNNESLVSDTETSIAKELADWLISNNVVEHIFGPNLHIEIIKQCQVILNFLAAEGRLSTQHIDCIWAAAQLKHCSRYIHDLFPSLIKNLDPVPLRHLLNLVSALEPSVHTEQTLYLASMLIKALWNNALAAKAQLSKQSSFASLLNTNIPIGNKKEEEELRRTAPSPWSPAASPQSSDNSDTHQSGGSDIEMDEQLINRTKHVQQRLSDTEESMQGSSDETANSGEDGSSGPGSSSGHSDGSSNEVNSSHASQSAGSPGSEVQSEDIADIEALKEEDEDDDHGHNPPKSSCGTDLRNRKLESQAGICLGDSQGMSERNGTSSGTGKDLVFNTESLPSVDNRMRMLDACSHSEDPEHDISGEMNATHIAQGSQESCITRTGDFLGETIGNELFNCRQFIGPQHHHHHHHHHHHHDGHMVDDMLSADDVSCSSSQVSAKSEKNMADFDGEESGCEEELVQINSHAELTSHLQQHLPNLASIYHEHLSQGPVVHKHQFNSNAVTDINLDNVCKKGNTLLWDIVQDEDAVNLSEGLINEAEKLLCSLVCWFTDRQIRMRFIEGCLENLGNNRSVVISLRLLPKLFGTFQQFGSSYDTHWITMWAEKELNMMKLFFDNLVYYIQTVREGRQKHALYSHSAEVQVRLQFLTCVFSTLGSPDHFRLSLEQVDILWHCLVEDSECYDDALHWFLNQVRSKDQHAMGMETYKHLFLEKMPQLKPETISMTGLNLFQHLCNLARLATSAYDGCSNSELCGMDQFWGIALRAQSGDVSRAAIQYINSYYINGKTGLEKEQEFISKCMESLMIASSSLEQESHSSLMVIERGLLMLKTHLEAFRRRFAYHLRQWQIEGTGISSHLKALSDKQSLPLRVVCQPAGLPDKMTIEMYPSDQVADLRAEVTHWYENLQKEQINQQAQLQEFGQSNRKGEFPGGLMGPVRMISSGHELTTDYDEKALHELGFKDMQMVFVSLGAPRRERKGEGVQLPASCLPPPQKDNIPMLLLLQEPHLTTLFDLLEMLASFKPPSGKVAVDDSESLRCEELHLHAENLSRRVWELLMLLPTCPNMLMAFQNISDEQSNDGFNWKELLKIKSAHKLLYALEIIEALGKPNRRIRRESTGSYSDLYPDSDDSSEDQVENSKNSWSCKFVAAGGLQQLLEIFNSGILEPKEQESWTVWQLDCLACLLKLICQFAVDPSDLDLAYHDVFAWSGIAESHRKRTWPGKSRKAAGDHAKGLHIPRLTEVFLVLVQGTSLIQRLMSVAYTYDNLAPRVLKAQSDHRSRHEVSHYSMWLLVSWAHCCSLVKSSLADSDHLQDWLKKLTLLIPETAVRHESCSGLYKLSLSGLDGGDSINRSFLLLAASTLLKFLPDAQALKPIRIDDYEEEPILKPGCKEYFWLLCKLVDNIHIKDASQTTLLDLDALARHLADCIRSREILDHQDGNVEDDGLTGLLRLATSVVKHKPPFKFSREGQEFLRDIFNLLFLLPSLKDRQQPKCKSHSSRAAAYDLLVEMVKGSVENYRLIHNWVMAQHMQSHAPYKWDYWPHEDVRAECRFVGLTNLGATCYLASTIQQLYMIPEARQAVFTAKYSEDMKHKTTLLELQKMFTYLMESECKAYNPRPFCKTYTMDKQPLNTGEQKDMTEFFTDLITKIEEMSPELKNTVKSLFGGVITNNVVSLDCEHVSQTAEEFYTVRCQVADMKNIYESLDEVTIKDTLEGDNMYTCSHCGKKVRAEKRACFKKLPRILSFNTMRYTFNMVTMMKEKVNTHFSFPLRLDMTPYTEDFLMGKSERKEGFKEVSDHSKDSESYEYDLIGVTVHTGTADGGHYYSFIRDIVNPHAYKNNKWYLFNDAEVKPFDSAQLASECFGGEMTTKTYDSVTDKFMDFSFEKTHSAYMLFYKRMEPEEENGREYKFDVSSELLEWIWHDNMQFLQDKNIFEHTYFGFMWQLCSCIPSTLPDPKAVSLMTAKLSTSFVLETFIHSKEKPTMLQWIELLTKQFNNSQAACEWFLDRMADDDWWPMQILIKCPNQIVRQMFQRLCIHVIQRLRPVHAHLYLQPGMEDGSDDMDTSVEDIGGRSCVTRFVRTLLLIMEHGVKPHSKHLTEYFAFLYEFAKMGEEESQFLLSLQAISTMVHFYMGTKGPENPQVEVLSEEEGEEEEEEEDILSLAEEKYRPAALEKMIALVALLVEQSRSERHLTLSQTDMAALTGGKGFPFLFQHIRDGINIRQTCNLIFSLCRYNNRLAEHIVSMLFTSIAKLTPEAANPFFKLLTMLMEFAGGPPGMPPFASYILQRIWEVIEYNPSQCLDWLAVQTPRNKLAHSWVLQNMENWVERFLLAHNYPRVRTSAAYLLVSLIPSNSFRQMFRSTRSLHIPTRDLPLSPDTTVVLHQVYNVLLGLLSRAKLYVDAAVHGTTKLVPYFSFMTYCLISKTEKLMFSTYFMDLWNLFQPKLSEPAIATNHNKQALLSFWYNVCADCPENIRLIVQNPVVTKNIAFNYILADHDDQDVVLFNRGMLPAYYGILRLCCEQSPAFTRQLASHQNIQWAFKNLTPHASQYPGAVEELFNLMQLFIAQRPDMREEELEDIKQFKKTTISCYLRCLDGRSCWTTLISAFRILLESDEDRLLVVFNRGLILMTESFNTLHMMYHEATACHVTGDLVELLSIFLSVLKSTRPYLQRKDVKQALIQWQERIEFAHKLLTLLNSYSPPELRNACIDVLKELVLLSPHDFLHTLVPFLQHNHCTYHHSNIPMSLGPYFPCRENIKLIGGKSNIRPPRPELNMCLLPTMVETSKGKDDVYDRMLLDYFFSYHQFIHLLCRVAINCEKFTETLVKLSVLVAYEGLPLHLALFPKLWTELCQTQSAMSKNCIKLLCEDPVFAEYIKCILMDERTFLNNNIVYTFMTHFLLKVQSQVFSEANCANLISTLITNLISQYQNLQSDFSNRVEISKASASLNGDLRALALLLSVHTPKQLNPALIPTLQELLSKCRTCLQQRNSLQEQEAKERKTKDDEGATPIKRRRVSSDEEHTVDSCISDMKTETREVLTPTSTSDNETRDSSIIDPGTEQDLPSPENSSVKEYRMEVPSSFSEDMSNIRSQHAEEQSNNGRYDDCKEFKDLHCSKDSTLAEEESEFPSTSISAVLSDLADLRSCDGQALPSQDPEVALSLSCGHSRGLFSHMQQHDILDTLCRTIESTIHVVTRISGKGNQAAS

N#Cc1ccccc1N1CCN(C(=O)CCl)CC1
inactive: USP34 -0.549 | USP36 -0.232 | USP38 -0.312 | USP39 0.399 | USP4 -0.61
